Experimental findings from PubChem BioAssay (NCI) are described below.

This is part of a sample that, as a whole, favours compounds with a hit. Of some 83,000 tested, about 20% had one in any assay.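 Growth was measured after 48 h exposure to one concentration of compound in 96-well plates. Values under 10 count as active.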 Values without a mark were called inactive. The source made the active and inactive calls.

Assay in all cases: NCI-60 one-dose screen, 48 h (100 = growth as untreated, 0 = no growth, -100 = all killed)
What all share (details): 10 µM unless noted

Assay [1] deals with HCT-15 colon.
For assay [2], the system named is HT29 colon.
The test system of assay [3] is SNB-75 CNS.
Assay [4] deals with SNB-19 CNS.
For assay [5], the system named is U251 CNS.
Assay [6] concerns PC-3 prostate.
For assay [7], the system named is SK-MEL-5 melanoma.
In assay [8] the test system is UACC-62 melanoma.
For assay [9], the system named is LOX IMVI melanoma.
The subject of assay [10] is SK-MEL-28 melanoma.

As for `N#Cc1c(-c2ccc(F)cc2)cc(-c2cccc(Cl)c2)[nH]c1=O`, the growth in [1] is 58.1%; in assay [2], 110%; in [3], -25.5% (active); in [4], 42.7%; in assay [5], 39.5%; in assay [6], 72.7%. Also, the growth in assay [7] was 70.1%; in [8] it was 40.9%; in assay [9] it was 63.6%; in assay [10] it was 83.9%.

Take `O=S(=O)(Nc1ccc(Br)cc1)c1ccc(-c2cnc(C3CC3)o2)cc1`: the growth is 20.8% in assay [1]; 13.9% in [2]; -6.53% (active) in assay [3]; 35.3% in assay [4]; 24.9% in assay [5]; 29.2% in assay [6]. The growth in assay [7] was 19.2%; in [8], 23.6%; in [9], 45.9%; in assay [10], 53.5%.

As for `Cc1c(Cl)cccc1NC(=O)c1sc2nc3c(cc2c1N)CCCC3`, the growth in assay [1] is 24.1%; in assay [2], 8.28% (active); in [3], 29.6%; in [4], 32.6%; in assay [5], 21%; in assay [6] it was 42.1%. Also, the growth in [7] was 31%; in [8], 17.3%; in [9] it was 39.1%; in assay [10] it was 68.6%.

Consider `Oc1ccc(Cc2ccc(O)c3ncccc23)c2cccnc12`, for which the growth is 13.1% in [1]; 57.6% in assay [2]; 12.9% in [3]; 15.9% in assay [4]; 6.14% (active) in assay [5]; 5.52% (active) in [6]. Also, the growth in [7] was -47.3% (active); in [8], 1.18% (active); in [9] it was 16.7%; in [10], 30.3%.

In the case of `O=C(Nc1ncc(Cc2cc(C(F)(F)F)ccc2Cl)s1)C(=S)N1CCOCC1`, the growth in [1] was 78.6%; in assay [2], 95.1%; in assay [3], 86.7%; in [4], 96.9%; in assay [5], 90.3%; in assay [6], 81.3%. The growth in assay [7] was 96.6%; in assay [8], 72.6%; in assay [9], 90.5%; in [10], 114%.

Consider `O=C1/C(=C/c2ccc(-c3ccc(Cl)cc3)o2)SC(=S)N1CCc1ccc(O)cc1`, for which the growth is 67.5% in assay [1]; 25.2% in [2]; 25.8% in assay [3]; 87.2% in [4]; 22.2% in assay [5]; 53.2% in [6]. Also, the growth in assay [7] is 94.5%; in assay [8], 50.5%; in [9], 75.1%; in [10] it was 93.6%.

Take `COc1ccc(/C=C\c2cc(OC)c(OC)c(OC)c2)cc1OCC(=O)Nc1nc2ccccc2s1`: the growth is 23% in [1]; 1.98% (active) in [2]; 30.3% in [3]; 43.8% in assay [4]; 13.9% in [5]; 31.1% in assay [6]. Moreover, the growth in assay [7] is -64% (active); in assay [8], 28%; in [9], 11.5%; in assay [10] it was 65.4%.

On to `C#CC#CC#CC#CC#CC#CC#CC#CC[C@@H]1OC[C@H](COC(=O)O[C@@H](C(=O)O[C@H]2C[C@@]3(O)[C@@H](OC(=O)c4ccccc4)[C@@H]4[C@]5(OC(C)=O)CO[C@@H]5C[C@H](O)[C@@]4(C)C(=O)[C@H](OC(C)=O)C(=C2C)C3(C)C)[C@@H](NC(=O)c2ccccc2)c2ccccc2)O1`, for which the growth in assay [1] was 98.8%; in [2], 4.07% (active); in [3] it was 34.9%; in [4], 38.1%; in [5], 28.5%; in assay [6], 26.1%. The growth in [7] was 48.7%; in [8] it was 35%; in assay [9] it was 34.3%; in [10] it was 52.2%.

`CC1(C)C2=C(C(=O)N1Cc1ccccc1)C(c1ccco1)N(C(=O)C1CCC1)CCN2` (stereo not given): the growth was 109% in assay [1]; 106% in assay [2]; 83.7% in assay [3]; 98.9% in [4]; 100% in [5]; 95.2% in assay [6]. Also, the growth is 105% in [7], 91.7% in assay [8], 96.8% in assay [9] and 115% in assay [10].

On to `CC(C)=CC(=O)C1C(=O)c2ccccc2C1=O`, for which the growth was 95% in assay [1]; 111% in assay [2]; 90% in assay [3]; 94.7% in [4]; 95.1% in assay [5]; 100% in assay [6]. Moreover, the growth in assay [7] was 99.2%; in assay [8], 94.3%; in assay [9], 96.8%; in [10] it was 108%.

As for `CC(=O)c1c(/C=C/c2ccc(C)cc2)c2ccccc2[nH]c1=O`, the growth in assay [1] was 102%; in assay [2] it was 105%; in assay [3], 73.7%; in assay [4], 73.5%; in assay [5], 86%; in assay [6] it was 81.2%. The growth in [7] is 95.9%; in assay [8], 80.7%; in [9], 84.7%; in assay [10], 110%.

Consider `O=C(Nc1cccc(Cn2c(=O)[nH]c3ccc(Oc4ncccn4)cc3c2=O)c1)c1cccc(Cl)c1`, for which the growth in [1] is 61.3%; in assay [2] it was 54.8%; in assay [3], 82.2%; in assay [4], 65.3%; in assay [5] it was 61.9%; in assay [6], 50.3%. Further, the growth in [7] is 11.4%; in [8] it was 52.1%; in [9], 71.4%; in [10], 78.8%.

With `CCOC(=O)C1=C(C)N(C)C(=O)N(C)C1c1ccccc1` (stereo not given), the growth in assay [1] is 102%; in [2], 97.8%; in [3] it was 79.2%; in [4], 93.8%; in assay [5], 99.3%; in [6] it was 92.7%. The growth in assay [7] was 93.3%; in assay [8] it was 86.7%; in assay [9], 96.1%; in [10], 124%.

For the compound `NC(=N\N=C/c1ccc(Cl)cc1Cl)/C(N)=N\N=C/c1ccc(Cl)cc1Cl`, the growth is 82.9% in assay [1]; 52.5% in assay [2]; 8.06% (active) in assay [3]; 69.8% in [4]; 36.2% in assay [5]; 89.2% in assay [6]. The growth in [7] is 108%; in assay [8], 94.9%; in [9], 74%; in assay [10] it was 110%.

`CN1CCN(Cc2ccc(NC(=O)c3cncc(C#Cc4cnc(N)c5ccc(C#N)cc45)c3)cc2C(F)(F)F)CC1`: the growth in assay [1] is -82.4% (active); in assay [2], -32.4% (active); in assay [3], -20% (active); in assay [4], 25.8%; in assay [5], 3.03% (active); in assay [6] it was 27.4%. Moreover, the growth was -93.2% (active) in [7], -51.8% (active) in assay [8], -95.8% (active) in assay [9] and -81% (active) in assay [10].

With `CC(C)CCc1nc2ccc(NCc3ccc(OCCN4CCC(C)CC4)cc3)cc2[nH]1`, the growth in assay [1] is 67.4%; in assay [2] it was 40.3%; in assay [3], 90.8%; in assay [4], 88.6%; in assay [5], 71.6%; in assay [6] it was 61.4%. The growth in assay [7] was 84.9%; in assay [8], 82.5%; in assay [9], 59.6%; in assay [10], 75.7%.

With `COc1cc2c(c(OC)c1OC)CCC(c1cccc(C(=O)Nc3ccc([N+](=O)[O-])cc3)c1)O2` (stereo not given), the growth in assay [1] is 54.5%; in assay [2], 64%; in assay [3], 66.7%; in assay [4], 56.7%; in assay [5] it was 57.7%; in assay [6], 27.1%. In addition, the growth in assay [7] was 15.4%; in assay [8], 31.4%; in assay [9], 52.9%; in [10], 61.9%.

Turning to `Nc1ncc(-c2ccc3ncnc(N4CCc5cc(F)c(Cl)cc54)c3c2)cc1C=O`, the growth in assay [1] is 26.5%; in assay [2], 16.4%; in assay [3] it was -38.3% (active); in assay [4] it was 37%; in assay [5] it was 48.5%; in assay [6] it was 20.1%. Besides, the growth in assay [7] is 2.88% (active); in assay [8], -17.2% (active); in assay [9] it was 19.2%; in assay [10], 10.2%.

As for `O=C(CSc1nc(-c2ccccc2)cn1-c1ccc(Cl)cc1)c1ccc([N+](=O)[O-])cc1`, the growth in assay [1] is 76.1%; in [2] it was 56.1%; in assay [3], 93.8%; in assay [4] it was 90.8%; in assay [5] it was 93.3%; in assay [6], 73.2%. Besides, the growth in assay [7] was 80.8%; in assay [8], 66.2%; in assay [9], 96.1%; in assay [10] it was 89%.

`CC1=C([Se]CC(OC(=O)[C@@H](CO)NC(=O)OC(C)(C)C)C(=O)NCCCCCC(=O)OCc2ccccc2)C(=O)c2ccccc2C1=O` (stereo not given in full): the growth in assay [1] was -45.8% (active); in assay [2], -67.5% (active); in assay [3], -99.6% (active); in assay [4] it was -87% (active); in assay [5], -85.8% (active); in [6], -72.6% (active). Besides, the growth was -89.9% (active) in [7], -76% (active) in assay [8], -76.6% (active) in assay [9] and -89.1% (active) in assay [10].

As for `COc1cc(C2CC(c3cccc(Nc4ccncc4)c3)=Nc3c(N)ncnc3N2)cc(OC)c1OC` (stereo not given), the growth was 88.3% in assay [1]; 98.1% in assay [2]; 83.8% in [3]; 93.8% in assay [4]; 77.7% in [5]; 93.8% in assay [6]. The growth is 93.7% in [7], 87.3% in assay [8], 91.3% in [9] and 102% in assay [10].

With `COc1ccc(Cn2cc(C(=O)N=Nc3c(O)[nH]c4ccc(Br)cc34)nn2)cc1`, the growth in [1] was 105%; in assay [2], 88.5%; in assay [3] it was 112%; in assay [4], 97.3%; in assay [5], 105%; in assay [6], 99.8%. Moreover, the growth in assay [7] was 98.3%; in [8] it was 97.2%; in [9] it was 107%; in [10] it was 115%.

For `FC(F)(F)c1cccc(-c2nnn(Cc3cc(-c4cccc(Cl)c4)no3)n2)c1`, the growth in [1] is 105%; in assay [2], 103%; in assay [3], 88.9%; in assay [4] it was 97.7%; in [5], 104%; in assay [6] it was 104%. The growth in [7] is 101%; in [8], 103%; in assay [9], 99.4%; in assay [10] it was 112%.

In the case of `C=C(C)[C@@H]1CCC[C@]2(C(=O)OC)CC[C@]3(C)[C@@H](CC[C@@H]4[C@@]5(C)CCCNC(C)(C)[C@@H]5CC[C@]43C)[C@@H]12`, the growth is 93.1% in [1]; 56.5% in assay [2]; 91.7% in [3]; 88.3% in assay [4]; 94.1% in assay [5]; 74.1% in assay [6]. Also, the growth is 90% in assay [7], 87.8% in assay [8], 97.8% in [9] and 94.3% in assay [10].

Regarding `O=C1CC2C=CCN2C=C1NC(=O)c1ccccc1` (stereo not given), the growth in assay [1] is 100%; in assay [2], 97.9%; in [3], 96.8%; in assay [4], 108%; in assay [5] it was 97.2%; in assay [6], 99.7%. Moreover, the growth is 100% in assay [7], 109% in assay [8], 99.3% in assay [9] and 103% in [10].
